The target of the assay is Nonstructural protein 3 (Zika virus) (UniProt A0A024AXB9). Particulars: PRVABC59, Concentration 10.0 uM.
Chain of Nonstructural protein 3 (Zika virus) (A0A024AXB9 as listed by the source): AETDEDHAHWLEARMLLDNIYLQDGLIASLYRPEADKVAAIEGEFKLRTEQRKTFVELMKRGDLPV

`N#Cc1cc(Cl)cc(C(=O)Nc2ccc3c(c2)CNC3)c1`: the pKD is 5.97 (Immobilization level 10000.0 pg/mm2, Rmax 13.0 pg/mm2, ka 937740.865 M-1s-1, kd 1.0 1/s); 6.02 (Immobilization level 12000.0 pg/mm2, Rmax 30.0 pg/mm2, ka 568340.521 M-1s-1, kd 0.543 1/s); 6.04 (Immobilization level 13000.0 pg/mm2, Rmax 21.0 pg/mm2, ka 849954.362 M-1s-1, kd 0.772 1/s).
The molecule `NCc1cc(NC(=O)c2cc(Cl)cc(NC(=O)OCc3ccccc3)c2)cc(C2=CC[C@H](C(=O)O)C2)c1` returned a pKD (Immobilization level 5500.0 pg/mm2, Rmax 9.0 pg/mm2, ka 171424.656 M-1s-1, kd 2.389 1/s) of 4.86.
As for `O=C(Nc1ccc2c(c1)CNC2)c1ccccc1-n1cccc1`, where the note is “Immobilization level 5500.0 pg/mm2, Rmax 27.0 pg/mm2, ka 207569.847 M-1s-1, kd 8.279 1/s”, the pKD was 4.4.
Regarding `CC(C)NC(=O)[C@H](Nc1ccc2c(c1)CNC2)c1cc(Cl)cc2[nH]ncc12`, the pKD by setting is: (Immobilization level 10000.0 pg/mm2, Rmax 25.0 pg/mm2, ka 625134.982 M-1s-1, kd 0.246 1/s) 6.4; (Immobilization level 12000.0 pg/mm2, Rmax 48.0 pg/mm2, ka 290518.5 M-1s-1, kd 0.198 1/s) 6.17; (Immobilization level 13000.0 pg/mm2, Rmax 30.0 pg/mm2, ka 486694.476 M-1s-1, kd 0.217 1/s) 6.35.
For the molecule `O=C1Cc2c(cccc2C(=O)Nc2ccc3c(c2)CNC3)N1`, the pKD runs as follows: (Immobilization level 3900.0 pg/mm2, Rmax 48.0 pg/mm2, ka 37165.995 M-1s-1, kd 0.04 1/s) 5.97; (Immobilization level 5500.0 pg/mm2, Rmax 106.0 pg/mm2, ka 18457.516 M-1s-1, kd 0.041 1/s) 5.65.
For the molecule `CC(C)c1ccc(Cl)cc1C(=O)Nc1ccc2c(c1)CNC2`, the negative-log KD (pKD) is, setting by setting: (Immobilization level 10000.0 pg/mm2, Rmax 50.0 pg/mm2, ka 207835.98 M-1s-1, kd 5.69 1/s) 4.56; (Immobilization level 12000.0 pg/mm2, Rmax 40.0 pg/mm2, ka 170668.879 M-1s-1, kd 3.145 1/s) 4.74; (Immobilization level 13000.0 pg/mm2, Rmax 24.0 pg/mm2, ka 212611.498 M-1s-1, kd 2.587 1/s) 4.92.
With `Cn1nc(C(=O)Nc2ccc3c(c2)CNC3)c2cc(Br)ccc21`, the pKD is, setting by setting: (Immobilization level 3900.0 pg/mm2, Rmax 7.0 pg/mm2, ka 186374.339 M-1s-1, kd 1.611 1/s) 5.06; (Immobilization level 4900.0 pg/mm2, Rmax 17.0 pg/mm2, ka 132352.529 M-1s-1, kd 1.379 1/s) 4.98; (Immobilization level 5500.0 pg/mm2, Rmax 22.0 pg/mm2, ka 128273.344 M-1s-1, kd 1.393 1/s) 4.96.
In the case of `CC(C)(C)c1ccc(Cl)cc1C(=O)Nc1ccc2c(c1)CNC2`, the pKD came to 4.94 (Immobilization level 10000.0 pg/mm2, Rmax 29.0 pg/mm2, ka 451041.562 M-1s-1, kd 5.162 1/s); 4.96 (Immobilization level 12000.0 pg/mm2, Rmax 32.0 pg/mm2, ka 233803.873 M-1s-1, kd 2.593 1/s); 5 (Immobilization level 13000.0 pg/mm2, Rmax 24.0 pg/mm2, ka 278548.314 M-1s-1, kd 2.759 1/s).
Take `O=C(Nc1ccc2c(c1)CNC2)c1ccc(F)c2[nH]ncc12`: the pKD worked out at 5.06 (Immobilization level 10000.0 pg/mm2, Rmax 1.0 pg/mm2, ka 202467.762 M-1s-1, kd 1.761 1/s); 4.96 (Immobilization level 12000.0 pg/mm2, Rmax 8.0 pg/mm2, ka 155094.955 M-1s-1, kd 1.71 1/s); 5.06 (Immobilization level 13000.0 pg/mm2, ka 200831.038 M-1s-1, kd 1.747 1/s).
As for `O=C(Nc1ccc([C@H]2CCNC2)cc1)c1cc(Cl)cc2[nH]ncc12`, the pKD by setting is: (Immobilization level 10000.0 pg/mm2, Rmax 36.0 pg/mm2, ka 266986.751 M-1s-1, kd 3.172 1/s) 4.92; (Immobilization level 12000.0 pg/mm2, Rmax 43.0 pg/mm2, ka 228557.467 M-1s-1, kd 2.265 1/s) 5; (Immobilization level 13000.0 pg/mm2, Rmax 32.0 pg/mm2, ka 486506.686 M-1s-1, kd 3.313 1/s) 5.17.
Turning to `Cn1ncc2c(C(=O)Nc3ccc4c(c3)CNC4)cc(C3CC3)nc21`, the pKD runs as follows: (Immobilization level 10000.0 pg/mm2, Rmax 33.0 pg/mm2, ka 244724.506 M-1s-1, kd 7.844 1/s) 4.49; (Immobilization level 12000.0 pg/mm2, Rmax 31.0 pg/mm2, ka 442165.646 M-1s-1, kd 5.14 1/s) 4.93; (Immobilization level 13000.0 pg/mm2, Rmax 33.0 pg/mm2, ka 379334.104 M-1s-1, kd 6.596 1/s) 4.76.
As for `N#Cc1ccc(Cl)c(C(=O)Nc2ccc3c(c2)CNC3)c1`, the negative logarithm of the KD (pKD) is, setting by setting: (Immobilization level 10000.0 pg/mm2, Rmax 28.0 pg/mm2, ka 455778.547 M-1s-1, kd 4.384 1/s) 5.02; (Immobilization level 12000.0 pg/mm2, Rmax 32.0 pg/mm2, ka 264828.882 M-1s-1, kd 2.458 1/s) 5.03; (Immobilization level 13000.0 pg/mm2, Rmax 23.0 pg/mm2, ka 313770.073 M-1s-1, kd 2.521 1/s) 5.09.
As for `O=C1Cc2c(cc(Br)cc2C(=O)Nc2ccc3c(c2)CNC3)N1`, the pKD is, setting by setting: (Immobilization level 10000.0 pg/mm2, Rmax 28.0 pg/mm2, ka 911035.824 M-1s-1, kd 0.165 1/s) 6.74; (Immobilization level 12000.0 pg/mm2, Rmax 50.0 pg/mm2, ka 582104.975 M-1s-1, kd 0.125 1/s) 6.67; (Immobilization level 13000.0 pg/mm2, Rmax 39.0 pg/mm2, ka 879294.654 M-1s-1, kd 0.141 1/s) 6.79.
Turning to `CCc1ncc(Cl)cc1C(=O)Nc1ccc2c(c1)CNC2`, the pKD (Immobilization level 10000.0 pg/mm2, Rmax 18.0 pg/mm2, ka 231152.44 M-1s-1, kd 2.909 1/s) was found to be 4.9; the negative-log KD (pKD) (Immobilization level 12000.0 pg/mm2, Rmax 36.0 pg/mm2, ka 247716.147 M-1s-1, kd 2.057 1/s) turned out to be 5.08; the pKD (Immobilization level 13000.0 pg/mm2, Rmax 25.0 pg/mm2, ka 245446.465 M-1s-1, kd 2.231 1/s) was 5.04.
Regarding `Cn1ncc2c(C(=O)Nc3ccc4c(c3)CNC4)cc(Br)cc21`, the pKD worked out at 5.96 (Immobilization level 10000.0 pg/mm2, Rmax 23.0 pg/mm2, ka 300646.199 M-1s-1, kd 0.327 1/s); 5.79 (Immobilization level 12000.0 pg/mm2, Rmax 66.0 pg/mm2, ka 115064.14 M-1s-1, kd 0.186 1/s); 5.9 (Immobilization level 13000.0 pg/mm2, Rmax 35.0 pg/mm2, ka 218446.798 M-1s-1, kd 0.273 1/s).
As for `NCCc1ccc(NC(=O)c2cc(Cl)cc3[nH]ncc23)cc1`, the pKD is, setting by setting: (Immobilization level 10000.0 pg/mm2, Rmax 37.0 pg/mm2, ka 181570.157 M-1s-1, kd 4.215 1/s) 4.63; (Immobilization level 12000.0 pg/mm2, Rmax 45.0 pg/mm2, ka 212645.467 M-1s-1, kd 3.181 1/s) 4.83; (Immobilization level 13000.0 pg/mm2, Rmax 31.0 pg/mm2, ka 239123.399 M-1s-1, kd 3.643 1/s) 4.82.
In turn, `O=C(NCc1ccc(F)cc1)[C@H](Nc1ccc2c(c1)CNC2)c1cc(Cl)cc2[nH]ncc12` displayed a negative-log KD (pKD) (Immobilization level 10000.0 pg/mm2, Rmax 51.0 pg/mm2, ka 449498.965 M-1s-1, kd 0.143 1/s) of 6.5; a pKD (Immobilization level 12000.0 pg/mm2, Rmax 66.0 pg/mm2, ka 240349.747 M-1s-1, kd 0.114 1/s) of 6.32; a negative-log KD (pKD) (Immobilization level 13000.0 pg/mm2, Rmax 64.0 pg/mm2, ka 328786.628 M-1s-1, kd 0.139 1/s) of 6.37.
With `O=C(Nc1ccc2c(c1)CNC2)c1cc(Cl)nc2[nH]ncc12`, the pKD reads like this: (Immobilization level 10000.0 pg/mm2, Rmax 24.0 pg/mm2, ka 257771.158 M-1s-1, kd 2.862 1/s) 4.96; (Immobilization level 12000.0 pg/mm2, Rmax 48.0 pg/mm2, ka 216828.153 M-1s-1, kd 2.008 1/s) 5.03; (Immobilization level 13000.0 pg/mm2, Rmax 31.0 pg/mm2, ka 263772.69 M-1s-1, kd 2.044 1/s) 5.11.
The molecule `C[C@H]1Oc2c(cccc2C(=O)Nc2ccc3c(c2)CNC3)NC1=O` had a negative logarithm of the KD (pKD) (Immobilization level 10000.0 pg/mm2, Rmax 20.0 pg/mm2, ka 247912.445 M-1s-1, kd 2.654 1/s) of 4.97; a pKD (Immobilization level 12000.0 pg/mm2, Rmax 35.0 pg/mm2, ka 236689.654 M-1s-1, kd 1.809 1/s) of 5.12; a negative logarithm of the KD (pKD) (Immobilization level 13000.0 pg/mm2, Rmax 26.0 pg/mm2, ka 250555.254 M-1s-1, kd 1.96 1/s) of 5.11.
Regarding `O=C1CCN(c2cc(Cl)cc(C(=O)Nc3ccc4c(c3)CNC4)c2)C(=O)N1`, the pKD amounted to 5.05 (Immobilization level 10000.0 pg/mm2, Rmax 25.0 pg/mm2, ka 256015.917 M-1s-1, kd 2.294 1/s); 5.13 (Immobilization level 12000.0 pg/mm2, Rmax 56.0 pg/mm2, ka 218751.029 M-1s-1, kd 1.634 1/s); 5.28 (Immobilization level 13000.0 pg/mm2, Rmax 29.0 pg/mm2, ka 336624.127 M-1s-1, kd 1.776 1/s).
The molecule `O=C(Nc1ccc(C2CCNCC2)cc1)c1cc(Cl)cc2[nH]ncc12` returned a pKD (Immobilization level 10000.0 pg/mm2, Rmax 4.0 pg/mm2, ka 163257.858 M-1s-1, kd 0.446 1/s) of 5.56; a negative-log KD (pKD) (Immobilization level 12000.0 pg/mm2, ka 318291.503 M-1s-1, kd 0.429 1/s) of 5.87; a pKD (Immobilization level 13000.0 pg/mm2, ka 203161.324 M-1s-1, kd 0.494 1/s) of 5.61.
As for `O=C(Nc1ccc2c(c1)CNCCO2)c1cc(Cl)cc2[nH]ncc12`, the negative logarithm of the KD (pKD) reads like this: (Immobilization level 10000.0 pg/mm2, Rmax 42.0 pg/mm2, ka 416936.25 M-1s-1, kd 0.968 1/s) 5.63; (Immobilization level 12000.0 pg/mm2, Rmax 47.0 pg/mm2, ka 414358.163 M-1s-1, kd 0.643 1/s) 5.81; (Immobilization level 13000.0 pg/mm2, Rmax 56.0 pg/mm2, ka 373791.933 M-1s-1, kd 0.809 1/s) 5.67.

In general, pKD refers to the negative decadic logarithm of the KD, by convention in mol/L. A lower pKD goes with a high KD.

The record behind these values is ChEMBL document CHEMBL5598561, “ASAP - In vitro binding kinetics” (2024).
